# Marburg entry inh: Marburg virus entry inhibition | Marburg virus pseudotyped entry inhibition, cell reporter | Potency, µM (top dose mostly 37.8 µM), for the others: at the top dose activity change, negative = inhibition, actives largely listed as inhibitors | AID 540276 | 300,000 compounds, 1.8% hits; calls by dose curve; tested in HEK293 cells; further: potency means the concentration at half of the fitted maximal effect; on the % scale 0 is the no-effect control and ±100 the full control effect
# Pf growth 48h: inhibits P. falciparum growth in the first generation, 48 h. P. falciparum luciferase growth in erythrocytes, 48 h. Potency, µM (doses to about 28.7 µM), inactives show top-dose activity change, negative = inhibition, actives largely listed as inhibitors. 310,000 compounds, 5.9% hits. AID 504832; further: potency means the concentration at half of the fitted maximal effect; on the % scale 0 is the no-effect control and ±100 the full control effect
#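 A one-generation exposure of luciferase-tagged malaria parasites in RPMI 1640/Albumax erythrocyte culture, 37 C and 5% CO2. Inhibition is inferred from decreased luminescence after adding detection reagent.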
# Lassa entry inh: Lassa virus entry inhibition. Lassa virus pseudotype entry inhibition, cell reporter. Potency, µM (highest dose often 37.9 µM), for the others: at the top dose activity change, negative = inhibition, actives largely listed as inhibitors. 300,000 compounds, 1.2% hits; calls by dose curve; tested in HEK293 cells; further: potency means the concentration at half of the fitted maximal effect; on the % scale 0 is the no-effect control and ±100 the full control effect; nearly all actives have a fitted effect of over 50% in size
# Shiga inhibitor: blocks Shiga toxin action in Vero cells; Vero cells, Shiga toxin protein synthesis inhibition reporter; inhibition, % at 38.7 µM; 290,000 compounds, 9.2% hits; AID 2315; in the data active means inhibition mostly above about 28%, no sharp cut-off; inactive means mostly below about 43%; further: 0% is about no effect
# CHX counter: affects cycloheximide protein synthesis inhibition readout, counter-screen; cell reporter, cycloheximide protein synthesis inhibition counterscreen; max response, %; 300,000 compounds, 12% hits; in the data active means max response mostly above about 13%, no sharp cut-off; inactive means mostly below about 14%; further: read at 38.3 µM for the half of the compounds with a filed dose; 0% is about no effect
# Pf growth 96h: P. falciparum growth inhibition at 96 hours; AID 504834; Potency, µM (titrated, usually from 28.7 µM), for the others: top-dose activity change, negative = inhibition, most hits filed as inhibitors; P. falciparum luciferase reporter growth, 96 h; 320,000 compounds, 6.9% hits; further: potency means the concentration at half of the fitted maximal effect; on the % scale 0 is the no-effect control and ±100 the full control effect
#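 Infected RBCs, 2% Hct / 0.05% parasitemia final; luciferase-reporter P. falciparum; cpd 96 h, 37 C, 5% CO2; luciferase detection reagent; luminescence.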
# Numbers without * were called inactive; ? = inconclusive; nt = not tested or not shown; [ ] = dose if it differs, or a comment. Shown are actives, neighbours in structure and some others; about 19% of the full set was active somewhere. Unless noted, the call rests on the fitted dose curve; in most records, active means well fitted inhibition curve with a large enough effect; inconclusive means small, poorly fitted or top-dose-only effect, or another doubt; inactive means no such curve, though single readings can be large or run the other way.
SMILES,Marburg entry inh,Pf growth 48h,Lassa entry inh,Shiga inhibitor,CHX counter,Pf growth 96h
CCOc1ccc(-c2cn3ccccc3n2)cc1,3.5µM*,-2%,?,37,6,-6%
COc1ccc(-c2cnnn2-c2ccc(NC(=O)/C=C/c3ccc(OC)c(OC)c3)cc2)cc1,?,?,?,-15,-2,?
COc1ccc(C(=O)C2CN(C)CC2c2ccc(Cl)cc2)cc1 (stereo unspecified),nt,-12%,nt,-25,2,-10%
COc1cc(CC(=O)Nc2cccc(C(F)(F)F)c2)cc(OC)c1OC,?,?,-15%,-7,8,-24%
Cc1ccc(S(=O)(=O)N2CCOCC2)cc1C(=O)OCCOc1cccc(Cl)c1,-3%,?,-17%,nt,nt,10µM*
COc1ccccc1N1CCN(S(=O)(=O)c2c(C)sc3ncn(CC(=O)Nc4ccccc4F)c(=O)c23)CC1,17%[46.1 µM],nt,1%[46.1 µM],nt,nt,nt
CCN(CC)c1ccc2nc3ccc(N)cc3[n+](-c3ccccc3)c2c1,?,0.29µM*,8.9µM*,nt,nt,?
O=C(NCc1cccs1)c1ccc([N+](=O)[O-])cc1Cl,23%,30%,29%,24,11*,45%
CC(=O)Nc1ccc(Nc2nnc(-c3ccc(C)c(S(N)(=O)=O)c3)c3ccccc23)cc1,?,?,5%,-4,-5,-2%
CC1=NN(C(N)=S)C(=O)C1N=Nc1cccc(Cl)c1C (stereo unspecified),nt,?,nt,37*,26*,?
O=C(c1ccccc1)C(C(=O)N1CCCCC1)n1ccccc1=O (stereo unspecified),nt,12%,nt,-6,-5,51%
COc1cccc(NCc2cc(=O)oc3cc(C)c(C(C)C)cc23)c1,nt,?,nt,2,5,?
CCc1cccc(C)c1NC(=O)COC(=O)C1CCN(S(=O)(=O)c2ccccc2)CC1,-3%,-14%,4%,nt,nt,0%
CC(=O)Nc1cc(C)nn1-c1nc2ccccc2s1,0%[46.1 µM],462%,18%,52*,33*,193%
COc1ccc(NC(=O)C2CCCN2S(=O)(=O)c2cccc3nsnc23)c(OC)c1 (stereo unspecified),nt,?,nt,17,12,10µM*
CCOc1ccc(Nc2ncnc3c2nnn3Cc2ccccc2)cc1,nt,-10%,nt,nt,10,6%
CCCC(C)NC(=O)c1sc2nc3n(c(=O)c2c1C)CCC3 (stereo unspecified),8%,52%,11%,29,17*,59%[5.75 µM]
CN(Cc1ccc(F)cc1)S(=O)(=O)c1nnc(NC(=O)c2ccc(F)cc2)s1,nt,nt,7%[46.1 µM],nt,nt,nt
O=C1NC(c2ccccc2OC(F)F)Oc2ccccc21 (stereo unspecified),16%[46.1 µM],81%,-10%,1,7,-7%
Cc1cc(S(=O)(=O)N2CCOCC2)ccc1OCC(=O)N1CCCCC1,9%[46.1 µM],-16%,1%,26,5,0%
CS/C(=C\[N+](=O)[O-])Nc1ccc(Cl)cc1,?,nt,4%,-5,-2,?
O=C(O)c1ccccc1/C=N/NC(=O)C1CCCC1,nt,-16%,nt,11,8,-3%
CC(C)(C)C(=O)Nc1ccc(-c2cnco2)cc1,9%,50%,13%,64*,21*,77%
CCCCSc1nnc(-c2ccc(OC)cc2)n1C,4%,-3%,?,60*,65*,13µM*
CCN1CCN(CCCNC(=O)c2ccc(NC(=O)C3=CSCCO3)cc2)CC1,nt,14%,nt,8,1,45%
SMILES,Marburg entry inh,Pf growth 48h,Lassa entry inh,Shiga inhibitor,CHX counter,Pf growth 96h
O=[N+]([O-])c1ccc(-c2cn(-c3ccccc3F)c(=S)[nH]2)cc1,14%[46.1 µM],66%,0%[46.1 µM],131*,42*,?
CC(C)CCNC(=O)c1ccccc1SCC(=O)NC1CCCCCCC1,?,?,0%,nt,nt,?
COc1ccc(NC(=O)c2cc3n(n2)C(C(F)(F)F)CC(c2ccco2)N3)cc1 (stereo unspecified),?,?,6%,-4,1,25%
Cc1ccc(CNC(=O)/C(C#N)=C/c2ccc(C)s2)cc1,-26%[46.1 µM],37%,-3%,7,-2,3%
O=S(=O)(c1cccc2nsnc12)N1CCCCC1,nt,11%,nt,8,-1,8.3µM*
Cn1c(-c2ccccc2O)cc2ccccc21,0%,3.7µM*,?,33,6,5.2µM*
CC(C)(C)C(=O)NC1CCN(S(C)(=O)=O)CC1,14%,-17%,6%,-2,-2,12µM*
O=C(CSc1nnc(NC(=O)c2ccccc2Cl)s1)Nc1ccc2c(c1)oc1ccccc12,5%,108%,14%,54*,34*,?
CCOc1ccc(CCNC(=O)C2CCC(=O)N2CCc2ccccc2)cc1OCC (stereo unspecified),-15%,nt,0%,-24,-5,13µM*
CN1C(=O)N=C2N=CN(C)C2C1=O (stereo unspecified),4%,nt,nt,nt,nt,nt
CN(C)c1ccc(C(=O)N2CCN(c3cc(C(F)(F)F)nc4ccccc34)CC2)cc1,?,?,?,28,-4,13µM*
O=C(NC1C(=O)NNC1c1ccccc1)c1ccccc1 (stereo unspecified),?,59%,?,116*,21*,48%
COC(=O)c1cc(S(=O)(=O)N2CCC(C)CC2)ccc1F,-1%,-17%,?,-10,-4,1%
COc1ccccc1NC(=O)NC(=O)c1ccccc1,?,201%,-5%[46.1 µM],59*,23*,-9%
C/C(CC(=O)Nc1cc(C)ccn1)=N\NC(=O)c1cccc(C)c1O,?,?,?,69*,26*,-9%
Cn1ccsc1=NC(=O)c1ccc(S(C)(=O)=O)cc1,-2%[46.1 µM],24%,11%[46.1 µM],37*,14,28%
COc1ccc([N+](=O)[O-])cc1N(CC(=O)O)S(C)(=O)=O,4%,5%,-18%,24,-1,-16%
CN(C)CCCNc1oc(-c2ccccc2Cl)nc1S(=O)(=O)c1ccc(F)cc1,?,?,?,-10,-2,-42%
O=S(=O)(c1cccs1)N1CN(Cc2ccccc2)c2nc3ccccc3nc21,1%,?,19%,15,-3,?
Cn1cc(CN2CCCC(CO)(Cc3ccccc3)C2)c2ccccc21 (stereo unspecified),1µM*,12µM*,?,-17,-2,-17%

# High-throughput results (PubChem)
